# Test results from PubChem BioAssay AID1029 (Sanford-Burnham Center for Chemical Genomics, 2008).
# Screen size: about 110,000 compounds; about 80 (0.07%) were called active.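 Rule for the calls: active = inhibition above the mean of the plate negative controls plus 5 SD (cut at about 13% in these data); inactive = the rest.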 The full list was thinned out, with actives kept by preference.
# Assay: inhibitors of macrophage phagocytosis, primary screen, imaging, J774A.1 cells, IgG beads (AID 1029);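 note: phagocytic index as fraction of beads internalized from green versus red external bead signal; plate controls were DMSO negative control for no effect and cytochalasin-D positive control for full effect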
# Settings: J774A.1 macrophage IgG-bead phagocytosis, at 5 µM, active compounds read high
row,SMILES,inhibition
1,Cc1ccc(CC(=O)Nc2ccc(OC(F)F)c(Cl)c2)cc1C,-0.42% (inactive)
2,Cc1ccc(/C=C/C(=O)Nc2cc(S(=O)(=O)N3CCCCCC3)ccc2OCC(F)(F)F)o1,-12.4% (inactive)
3,Cc1cc(F)ccc1S(=O)(=O)Nc1ncnc2scc(-c3ccc(F)cc3)c12,0.71% (inactive)
4,N=c1n(CCc2ccccc2)c2ccccc2n1Cc1ccccc1F,-1.86% (inactive)
5,COCC(=O)Nc1cc(C(=O)OC)cc(C(=O)OC)c1,-2.4% (inactive)
6,Cc1nc2ccccc2nc(C)c1=NOCc1ccc(Cl)cc1Cl,-8.1% (inactive)
7,Cc1cccc(C)c1NC(=O)CSc1ccc([N+](=O)[O-])cn1,-2.92% (inactive)
8,O=C(CN1CCc2ccccc21)NC(c1ccccc1)c1ccccc1,-5.11% (inactive)
9,O=C(NC(=O)N1CCOCC1)c1ccccc1,-2.51% (inactive)
10,CC(C)(C)C(=O)N1CCC[C@@]1(CO)C(=O)O,0.17% (inactive)
11,O=C(Nc1ccccc1Cc1ccccc1)c1ccc2c(c1)SC1=NS(=O)(=O)CCN12,-3.83% (inactive)
12,O=C(/C=C\c1ccc2c(c1)OCO2)NC1(C(=O)Nc2ccc3c(c2)OCCO3)CCCCC1,-2.27% (inactive)
13,CCCCCC(=O)Nc1ccc(S(=O)(=O)Nc2ccc(Cl)nn2)cc1,-11.6% (inactive)
14,COC(=O)/C(=C1\Oc2ccc(C(C)(C)C)cc2S1)C(F)(F)F,7.86% (inactive)
15,Cc1ccc(NC(=O)CSCC(=O)NC2CCCCC2)cc1,6.8% (inactive)
16,O=c1cc(CSc2ccccn2)nc(N2CCN(c3ccccc3)CC2)[nH]1,-1.3% (inactive)
17,COc1ccc(NC(=S)NCc2cccs2)c(OC)c1,0.55% (inactive)
18,COc1ccc(-c2csc3ncnc(Oc4ccc5c(C)cc(=O)oc5c4)c23)cc1,-2.34% (inactive)
19,CN(c1nc2ccccc2n2c(-c3ccco3)nnc12)S(=O)(=O)c1ccccc1,14.8% [artifact] (active)
20,O=C(CN1CCSCC1)N/N=C/c1ccc(F)cc1F,117% (active)

row,SMILES,inhibition
1,COc1ccc(C2CC(c3ccccc3)=NN2C(=O)CSc2nccc(=O)[nH]2)cc1 (centres undefined),-11.3% (inactive)
2,COCCNc1nc(N)c([N+](=O)[O-])c(NCCO)n1,-3.97% (inactive)
3,O=C1OC(OC(=O)c2ccccc2Br)C(N2CCOCC2)=C1Cl (centres undefined),-11.1% (inactive)
4,CCn1ncc(CNC(=O)C2(C)CC2(Br)Br)c1C (centres undefined),-2.71% (inactive)
5,CCCC/S(C)=N/S(=O)(=O)c1ccc(C)cc1 (centres undefined),-3.8% (inactive)
6,CN(C)CCNC(=O)/C(=C/c1cccc([N+](=O)[O-])c1)NC(=O)c1ccccc1,-4.59% (inactive)
7,c1coc(-c2nc3nc4ccccc4n3nc2-c2ccco2)c1,-0.8% (inactive)
8,COc1ccc(NC(C(=O)Nc2cccc(C(C)=O)c2)c2ccccc2)cc1 (centres undefined),-15.7% (inactive)
9,COc1ccc2c(CC(=O)OCC(=O)Nc3ccccc3[N+](=O)[O-])coc2c1,-0.7% (inactive)
10,Cc1cc(Cl)ccc1OCCCC(=O)NCc1ccncc1,1.98% (inactive)
11,COc1ccc(/C(C)=N/NC(=O)CCC(=O)Nc2ccc(Cl)cc2Cl)c(OC)c1,0.09% (inactive)
12,CC(C)(C)C1CCC(=NNC(=O)c2cc(-c3ccccc3)n[nH]2)CC1 (centres undefined),0.48% (inactive)
13,O=C(O)c1cccc(N2C(=O)Nc3ccccc3N2O)c1,-9.86% (inactive)
14,Cc1ccc(N=C2NC(=O)c3cccc([N+](=O)[O-])c32)cc1,-5.47% (inactive)
15,COc1ccc(S(=O)(=O)NC(C)C)cc1C(=O)NC1CCCCC1,-3.85% (inactive)
16,Cc1ccccc1N(C(=O)Cc1cccs1)C(C(=O)NC1CCCCC1)c1cn(C)nc1C (centres undefined),-10.4% (inactive)
17,O=C(/C=C/c1cnc2ccccc2n1)NC1CCCCCC1,-9.71% (inactive)
18,COc1ccccc1N1CCN(CC(=O)NC(=O)NCc2ccco2)CC1,-5.49% (inactive)
19,CC(=O)c1ccc2c(c1)c1ccccc1n2CC(C)C,0.3% (inactive)
20,CCC(=O)/C=C1\Sc2ccccc2N1CC,-1.58% (inactive)

row,SMILES,inhibition
1,CC(OC(=O)c1ccccc1N1C(=O)C2C3CCC(C3)C2C1=O)C(=O)c1ccccc1 (centres undefined),-1.86% (inactive)
2,O=C(N/N=C/c1ccc2c(c1)OCO2)c1ccc(Cn2cc([N+](=O)[O-])cn2)o1,-3.46% (inactive)
3,CCCCOc1ccc(C(=O)N/C(=C/C=C/c2ccccc2)C(=O)N2CCOCC2)cc1,-6.1% (inactive)
4,CC(=O)c1ccc(NC(=S)NC(=O)CC(C)C)cc1,-4.19% (inactive)
5,CCC1CCCCN1C(=S)Nc1ccc(C(C)=O)cc1 (centres undefined),-9.4% (inactive)
6,Cc1c(Cl)c([N+](=O)[O-])nn1CCCC(=O)Nc1cc(Cl)ccc1Cl,-3.17% (inactive)
7,COc1ccccc1-c1nnc(NC(=O)c2ccc3ncsc3c2)o1,-6.06% (inactive)
8,Cc1ccc(C)c(OCC(=O)N2CCN(C(=O)c3ccco3)CC2)c1,-4.31% (inactive)
9,CCCCOc1ccc(NC(=O)[C@@H]2CCCN2C(=O)C2CCN(S(=O)(=O)c3ccc(C)cc3)CC2)cc1,-3.36% (inactive)
10,CCOC(=O)CNC(=O)/C=C/c1c(Cl)cccc1Cl,-2.32% (inactive)
11,COc1cc(NC(=O)Nc2ccc(C)cc2)cc([N+](=O)[O-])c1,-5.65% (inactive)
12,c1ccc(-c2cc3c(NCC4COc5ccccc5O4)ncnc3s2)cc1 (centres undefined),-5.69% (inactive)
13,COc1ccc(OCC(=O)Nc2cc(C)c(Cl)cc2OC)c([N+](=O)[O-])c1,-2.85% (inactive)
14,Cc1ccc(C(=O)Oc2coc(CSc3nnc(NC(=O)c4cccs4)s3)cc2=O)cc1C,-0.5% (inactive)
15,O=C(/C=C/c1cccc([N+](=O)[O-])c1)NCCSCc1ccco1,6.74% (inactive)
16,Cc1cc(/C=C2\SC(=Nc3ccc(N4CCOCC4)cc3)N(C)C2=O)c(C)n1-c1cccnc1,-0.72% (inactive)
17,Cc1nn(Cc2ccc(F)cc2)c(C)c1NC(=O)c1cccnc1Cl,-2.17% (inactive)
18,O=C(c1cncc(Br)c1)N1CCN(c2ccc([N+](=O)[O-])cc2)CC1,1% (inactive)
19,CCc1c(C)nc(N2CCN(Cc3ccccc3)CC2)[nH]c1=O,-1.2% (inactive)
